Laboratory results: PubChem BioAssay (NCATS)
Records with an inconclusive call do not appear. The source made the active and inactive calls. Calls follow the shape of the dose curve; as a rule, active = well fitted inhibition curve with a large enough effect; inconclusive = small, poorly fitted or top-dose-only effect; inactive = no such curve, though single readings can be large or run the other way.

Assay: qHTS for Inhibitors of the Aldehyde Dehydrogenase Family (ALDH1A2, ALDH1A3, ALDH2, ALDH3A1) (AID 2061307); also: nearly all actives have a fitted effect of over 50% in size; as to Potency: test system not described further here
Conditions: ALDH inhibition qHTS; series mostly up to 50.3 µM; activity change, negative = inhibition: at the top concentration
% is scaled to controls: 0 for no effect and ±100 for the full control effect; potency is read from the fitted curve at half-maximal effect.

Potency, active:
O=C(CN1CCC(CCc2ccccc2)CC1)Nc1ccccc1 15.8 µM, c1ccc(CCN(Cc2ccccc2)C2CCN(C3CCCCC3)CC2)cc1 7.94 µM, Cc1ccccc1CN1CCN(Cc2ccc3ccccc3n2)CC1CCO (stereo not given) 3.18 µM, Cc1ccc(N2CCN(C(=S)c3ccc(-c4ccccc4[N+](=O)[O-])o3)CC2)cc1 3.57 µM, c1coc(-c2ccc3nncn3c2)c1 8.96 µM, Cc1nnc(NCc2ccc(Cl)cc2)o1 8.96 µM, COc1cc(O)c(C(CC(=O)N2CC(C)CC(C)C2)c2ccc(C(N)=O)cc2)c(OC)c1 (stereo not given) 0.282 µM, O=C([C@H](NS(=O)(=O)c1ccc2[nH]c(=O)ccc2c1)c1ccc(F)cc1)N(Cc1ccco1)Cc1cccs1 25.2 µM, O=C(c1ccc(Cl)cc1)c1no[n+]([O-])c1C(=O)c1ccc(Cl)cc1 7.98 µM, COc1ccccc1CNc1ccc(N2CCCCC2)cc1 2.52 µM, Cc1sc(NC(=O)Cc2ccc3c(c2)OCO3)nc1-c1ccc2c(c1)CCN2C(=O)c1ccccc1OC(F)(F)F 3.16 µM, O=C(NC1CCCC1)c1csc(N2CCN(c3cccc(Cl)c3)CC2)n1 3.16 µM, COCCCn1c(SCC(=O)Nc2ccc(C(N)=O)cc2)nnc1-c1ccc(Cl)cc1 2.24 µM

Activity change, negative = inhibition, inactive:
N#Cc1ccc(C(=O)Nc2nnc(C3=COCCO3)o2)cc1 -19.6%, N#Cc1ccc(CN2CCC(N(CCc3ccccc3)Cc3ccccc3)CC2)cc1 -18.5%, Cc1c2c(=O)n(-c3ccccc3)[nH]c2cc(=O)n1Cc1ccccn1 -29%, COc1ccc(-c2ccncc2)cc1OC -17.3%, Cn1c(C(=O)O)cnc1-n1cc(Cc2ccc(S(N)(=O)=O)cc2)c(-c2ccccc2)n1 0.644%, O=C(Nc1cccnc1Cl)c1cc(-c2cccc(Cl)c2)on1 -20.9% [at 34.4 µM], NCC(=O)Nc1ccc2c(c1)Oc1cc(NC(=O)CN)ccc1C21OC(=O)c2ccccc21 216%, Cc1ccc(-n2ncc3c(Nc4cccc(C(=O)O)c4)ncnc32)cc1 0%, Nc1c(Cc2ccc(S(N)(=O)=O)cc2)c(-c2ccccc2)nn1-c1nc(C(=O)O)co1 -2.94%, Cc1ccc(CNC(=O)c2cc(=O)c3cc(C)ccc3o2)cc1 -29.9% [at 34.4 µM], O=C(Nc1ccccc1C(=O)Nc1cccc(C(F)(F)F)c1)c1ccc(Cl)cc1 18.7%, O=C(Nc1ccc(S(=O)(=O)N2CCOC(c3ccccc3)C2)cc1)c1ccc(CN2CCc3ccccc3C2)cc1 (stereo not given) 1.44%, CN(C)CC(=O)NC1CCCc2c1cnn2-c1ccc(OCCOCCOCCNC(=O)OC(C)(C)C)cc1 (stereo not given) -1.55%, COc1ccc(C(=O)OCC(=O)Nc2cccc(C(F)(F)F)c2)cc1OC -19.9%, COc1ccc(NC(=O)c2ccc3ccccc3n2)cc1S(N)(=O)=O -34.1% [at 34.4 µM], c1ccc(CCN(Cc2ccccc2)C2CCN(c3ccccc3)CC2)cc1 -12.4%, CCN(CC)C(=O)c1ccc(S(=O)(=O)N2CCC(c3nc4ccccc4s3)CC2)cc1 -10.7%, COCCN(CC(=O)Nc1cccc(C)c1C)C(=O)c1cc2c(s1)CCC2 -5.3%, O=C(Nc1nc2ccc(Cl)cc2s1)c1cc(=O)c2ccccc2o1 -34.5% [at 34.4 µM], CN(C)C(C(=O)N1CCN(c2ccc(C#N)cc2)CC1)c1ccccc1F (stereo not given) 2.22% [at 34.4 µM], COc1ccc(Nc2nc(N3CCCC3)nc(N3CCOCC3)n2)cc1 10.8%, COc1ccc(-n2c(C)c(C(C)=O)c3cc(OC(=O)c4ccccc4OC(C)=O)ccc32)cc1 0% [at 34.4 µM], NCC(=O)Nc1cc(-c2nn3c(=O)cc(N4CCNCC4)nc3s2)ccn1 5.66%, Cc1csc2c1c(=O)n(O)c(=O)n2Cc1ccccc1 -27.1%, O=S(=O)(Nc1ccccc1F)c1cccc(NC(=S)NCCN2CCOCC2)c1 -5.69%, O=C(O)c1csc(-n2nc(C(F)(F)F)cc2-c2ccc(Cl)cc2)n1 -9.54%, CN(C)Cn1c(O)c(N=NC(=O)c2cccnc2)c2ccccc21 5.4%
